This passage reports inhibition results from PubChem BioAssay AID686940 (The Scripps Research Institute Molecular Screening Center, 2013).

Molecules are shown by their SMILES. About 2,600 (0.7%) of roughly 370,000 compounds were called active.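 The calls were made as follows: active = inhibition above a per-plate cutoff, mean inhibition of test wells between control levels plus 3 SD (cut at about 38% in these data); inactive = the rest.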 Shown is part of a subset that was picked to be rich in actives.

For the assay, the target named is COUP transcription factor 2 (Homo sapiens) (UniProt P24468). As to the kind of experiment: NR2F2 transcriptional activity inhibitors, primary screen, cell-based, luciferase reporter, HEK293T, luminescence (AID 686940).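 Also: cells cotransfected with COUP-TFII expression vector driving the NGFI-A reporter; 0% = median of COUP-TF2 test wells and 100% = reporter-only cells.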 The note with it: HEK293T NGFI-A luciferase reporter, at 8.6 µM, stronger effect = higher value.
Sequence of COUP transcription factor 2 (Homo sapiens) (P24468 whole entry, looked up): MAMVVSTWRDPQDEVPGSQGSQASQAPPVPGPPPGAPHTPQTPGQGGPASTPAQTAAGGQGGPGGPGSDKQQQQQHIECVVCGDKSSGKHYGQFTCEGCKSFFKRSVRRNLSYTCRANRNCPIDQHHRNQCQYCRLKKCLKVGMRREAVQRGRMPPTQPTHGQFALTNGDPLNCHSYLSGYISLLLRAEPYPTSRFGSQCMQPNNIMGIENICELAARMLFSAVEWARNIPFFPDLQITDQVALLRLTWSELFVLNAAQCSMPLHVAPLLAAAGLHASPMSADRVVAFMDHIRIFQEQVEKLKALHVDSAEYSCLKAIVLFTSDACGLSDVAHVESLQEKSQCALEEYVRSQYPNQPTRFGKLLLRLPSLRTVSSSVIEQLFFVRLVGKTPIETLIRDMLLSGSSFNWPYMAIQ
Regarding `CC1=CC(=Cc2sc3ccccc3[n+]2C)C=C(C)O1`, the inhibition is 71.6% (active). For `NCCc1ccc(S(=O)(=O)F)cc1`, the inhibition was 18.9% (inactive). The result for `COc1cc(OC)cc(C(=O)NCCN2CCC3(CC2)C(=O)NCN3c2ccccc2)c1` reads 0.55% (inactive).

As for `O=C(C1CC(=O)N(C2CCCC2)C1)N1CCC2(CC1)OCCO2` (stereo not given), the inhibition was -6.43% (inactive). For `CS(=O)(=O)N1CCC2CCNC2C1` (stereo not given), the inhibition is 8.62% (inactive).

With `CCN(CC)C(=O)[C@@H]1C=C2c3cccc4[nH]c(Br)c(c34)C[C@H]2N(C)C1`, the inhibition was 14.9% (inactive).

As to `COC1C(O)C(C)OC(OC2CCC3(C=O)C(CCC4C3CCC3(C)C(C5=CC(=O)OC5)CCC43O)C2)C1O` (stereo not given), the inhibition was 78.5% (active). As for `Cc1cccc(NC(=O)OC2CN3CCC2CC3)c1` (stereo not given), the figure is -3.61% (inactive).

With `Cc1ccc(P(=S)(c2ccc(C)o2)N2CCOCC2)o1`, the inhibition was -6.39% (inactive). The result for `CCC(C)NC1(c2ccccc2)CCCCC1` (stereo not given) reads 6.15% (inactive). Take `O=c1c2ccccc2nc(CBr)n1-c1ccc(Cl)cc1`: the inhibition was 6.6% (inactive). As for `COP(=O)(Sc1ccccc1)C(Cc1ccccc1)NC(=O)OCc1ccccc1` (stereo not given), the figure is -13.2% (inactive); as for `CC(=NC1CCN(Cc2ccccc2)CC1)c1c(O)n(C)c(=O)n(C)c1=O`, -7.27% (inactive). As for `Cc1ccccc1CCC[C@@H](CC1CCCCC1)CN(C)C(=O)Oc1ccccc1`, the figure is 0.63% (inactive); as for `Brc1ccc2c(c1)CNCc1cnnn1-2`, -8.52% (inactive). For the compound `CC(C)Oc1cccc(C(=O)C2CCCN(C3CCOCC3)C2)c1` (stereo not given), the inhibition was -4.53% (inactive). Turning to `COc1ccc2c(c1)[C@@]13CCCCC1[C@@H](C2)NCC3` (stereo not given in full), the inhibition is -12.9% (inactive). As for `CO[C@H]([C@H](C)/C=C/N(C)C=O)[C@@H](C)C(=O)CC[C@H](C)[C@H](O)[C@H](C)[C@H]1OC(=O)/C=C/C(C)=C/[C@H](O)[C@H](OC)C[C@@H]2C=CC[C@@H](C[C@H](OC)[C@@]3(CO3)[C@@H](OC)C[C@@H](OC)[C@@H]1C)O2`, the figure is -21.1% (inactive); as for `C[C@]12CC[C@H](O)C[C@H]1CC[C@@H]1C2CC[C@]2(C)[C@@H](C3=CC(=O)OC3)[C@@H](O)C[C@]12O` (stereo not given in full), 44.1% (active); as for `Clc1ccc([C@@H]2CC3CCC2N3)cn1` (stereo not given in full), -1.27% (inactive). For `O=S(=O)(c1ccccc1)N1CCC2CCNC2C1` (stereo not given), the inhibition is 12.5% (inactive). For `O=C(NCC1=C(c2ccc3ccccc3c2)C[C@@H]2CC[C@H]1N2Cc1ccco1)c1cccs1`, the inhibition is -9.66% (inactive). As to `c1ccc(C(CN2CCCCC2)c2ccccc2)cc1`, the inhibition is 5.82% (inactive). For `CCOc1ccc(-c2cc(C)[n+](CCN(CC)CC)c(-c3ccc(OCC)cc3)c2)cc1`, the inhibition was 65.8% (active). For `COC(=O)C1=C(c2ccc(-c3ccccc3)c(F)c2)C[C@@H]2CC[C@H]1N2C(=O)NCc1ccc(F)cc1`, the inhibition is 9.38% (inactive). As for `CC(=C1C(=O)c2ccccc2C1=O)N1CCN(CCN=Cc2c(O)n(C)c(=O)n(C)c2=O)CC1`, the figure is 13.2% (inactive); as for `Cc1cc(N2CCNC[C@@H]2C)ccc1N1CC[C@H](O)C1`, 14.6% (inactive). For the compound `CCC(C)(O)C(=O)OC1C(=O)OC2CC3C(C)=CC(=O)C(O)C3(C)C3C4(O)OCC23C1C(C)C4O` (stereo not given), the inhibition was 89.2% (active). For `CCCCCCCCCCCCn1ccc(=N)cc1`, the inhibition was 81.1% (active). As to `CCC/C(=N\O)c1c[nH]c2ccccc12`, the inhibition is -11.3% (inactive).
